Molecules are shown by their SMILES. More than one record can exist for a structure, and the calls need not agree. Activity calls are given as the source filed them. Rule for the calls: active = hit-call score of the fitted dose curve at least 0.9, where 1 is the maximum; inactive = score below 0.9.

A word on the AC50: it is the concentration giving half of the maximal activity seen.

Sequence of Myc proto-oncogene protein (Homo sapiens) (P01106 whole entry, looked up): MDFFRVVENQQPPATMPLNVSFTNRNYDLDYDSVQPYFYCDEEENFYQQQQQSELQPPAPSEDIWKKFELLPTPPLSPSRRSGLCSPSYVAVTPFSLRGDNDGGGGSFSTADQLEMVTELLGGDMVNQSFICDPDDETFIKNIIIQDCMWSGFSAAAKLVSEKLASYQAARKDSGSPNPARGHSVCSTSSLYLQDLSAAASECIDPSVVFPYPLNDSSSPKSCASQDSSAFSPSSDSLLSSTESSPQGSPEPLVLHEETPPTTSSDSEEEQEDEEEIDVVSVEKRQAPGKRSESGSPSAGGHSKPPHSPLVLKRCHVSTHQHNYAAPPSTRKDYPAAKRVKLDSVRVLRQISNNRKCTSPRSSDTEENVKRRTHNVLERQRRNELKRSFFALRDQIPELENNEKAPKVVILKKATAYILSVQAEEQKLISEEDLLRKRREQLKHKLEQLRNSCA

The assay concerns the target Myc proto-oncogene protein (Homo sapiens) (UniProt P01106). The experiment in a line: ATG_Myc_CIS: Attagene CIS-FACTORIAL HepG2 Assay for human Myelocytomatosis (Myc) Proto-Oncogene Transcription Factor (AID 2282990). The conditions noted are these: HepG2, Attagene cis-reporter transcription factor activity; actives raise or lower the signal. As to the method: ATG_CIS is a cell-based, multiplexed-readout assay that uses HepG2, a human liver cell line, with measurements taken at 24 hours after chemical dosing in a 24-well plate.ATG_Myc_CIS is one of 52 assay component(s) measured or calculated from the ATG_CIS assay. It is designed to make measurements of mRNA induction, a form of inducible reporter, as detected with fluorescence intensity signals by Reverse transcription polymerase chain reaction (RT-PCR) and Capillary electrophoresis technology.Data from the assay component ATG_Myc_CIS was analyzed into 1 assay endpoint. This assay endpoint, ATG_Myc_CIS, was analyzed with bidirectional fitting relative to DMSO as the negative control and baseline of activity. Using a type of inducible reporter, measures of mRNA for gain or loss-of-signal activity can be used to understand the reporter gene at the transcription factor-level as they relate to the gene MYC. Furthermore, this assay endpoint can be referred to as a primary readout, because this assay has produced multiple assay endpoints where this one serves a reporter gene function. To generalize the intended target to other relatable targets, this assay endpoint is annotated to the dna binding intended target family, where the subfamily is basic helix-loop-helix leucine zipper.
Human liver HepG2 cells are transiently transfected with multiple reporter transcription units (MRTUs) in 6-well plates using FuGene 6 reagent (Roche; 3 ml FuGene/1 mg DNA). The MRTU constructs are regulated by a cis-regulating element (promoter). […] A major difference between the CIS and TRANS system is that in CIS activities of endogenous TFs are measured, whereas the TRANS assay evaluates changes in activities of exogenous, chimeric NR-Gal4 proteins. […] At the end of 24 hour incubation, total RNA was isolated using TriZol reagent (Invitrogen). The isolated RNA is then reverse-transcribed using oligo(dT) primer and Mo-MLV reverse transcriptase (Invitrogen) with DNAse I (Ambion) treatment for 30 min. The one-tenth of the produced cDNA was amplified by PCR using Taq DNA polymerase (Invitrogen) and two reporter sequence-specific primers. The PCR products were fluorescently labeled by primer extension with 6-arboxyfluorescein (6-FAM) 5'-labeled reporter sequence-specific primer (2 min at 95 C, 20 s at 68 C and 10 min at 72 C) and these products were digested with 5U of HpaI (New England Biolabs) for 2h at 37 C. The fragments were purified using Qiaquick PCR columns (Qiagen), analyzed on an ABI 3130xL genetic analyzer (Applied Biosystems) with peak positions identified by using a set of X-rhodamine (ROX)-labeled MapMarker1000 molecular weight standards (BioVentures). The raw capillary electrophoresis data was processed using Attagraph software (Attagene).
For `CC[C@@H]1C[C@H](N(Cc2cc(C(F)(F)F)cc(C(F)(F)F)c2)C(C)=O)c2cc(C(F)(F)F)ccc2N1C(=O)OC(C)C`, the result was inactive.
Same read-out and setting: the value for `Cc1ccc(C(C)C)cc1` was “inactive”.
Regarding `CCN(Cc1cccc(S(=O)(=O)O)c1)c1ccc(C(=C2C=CC(=[N+](CC)Cc3cccc(S(=O)(=O)O)c3)C=C2)c2ccccc2S(=O)(=O)[O-])cc1`, the result was inactive.
Turning to `Cc1c2ccccc2c(C)c2c1ccc1ccccc12`, the AC50 is 64.1 µM (active).
As to `NC(=O)c1nc(-c2cccc(-c3cc(F)ccc3OCC(F)(F)C(F)(F)F)c2)n[nH]1`, the call was inactive.
Still for that read-out and setting: the value for `CC(C)(C)c1cc(/C=C2\SC(N)=NC2=O)cc(C(C)(C)C)c1O` was “inactive”.
Still for that read-out and setting: the same measure for `CCCCCc1ccc(N)cc1`: “inactive”.
On the same count and under the same terms, the same measure for `Cc1cn([C@H]2C[C@H](N=[N+]=[N-])[C@@H](CO)O2)c(=O)[nH]c1=O`: “inactive”; for `CO[C@H]1/C=C/O[C@@]2(C)Oc3c(C)c(O)c4c(O)c(c(/C=N/N5CCN(C)CC5)c(O)c4c3C2=O)NC(=O)/C(C)=C\C=C\[C@H](C)[C@H](O)[C@@H](C)[C@@H](O)[C@@H](C)[C@H](OC(C)=O)[C@@H]1C`: “inactive”.
For the compound `O=C1c2ccccc2C(=O)N1CCc1noc(-c2ccc(CN3CCCCCC3)s2)n1`, the call was inactive.
Same read-out and setting: the value for `O=C1O[C@H]([C@@H](O)CO)C(O)=C1O` was “inactive”.
Same read-out and setting: the value for `CN(C)C(=O)C1(N2CCCCC2)CCN(CC[C@@]2(c3ccc(Cl)c(Cl)c3)CN(C(=O)c3ccccc3)CCO2)CC1` was “inactive”; that for `Cc1cccc2ccccc12` was “inactive”; that for `O=C(O)c1ccccc1C(=O)OCc1ccccc1` was “inactive”.
On the same count and under the same terms, the value for `CC(=O)N1CCN(c2ccc(OC[C@H]3CO[C@](Cn4ccnc4)(c4ccc(Cl)cc4Cl)O3)cc2)CC1` was “inactive”.
For the compound `CCCCOC(=O)CC(CC(=O)OCCCC)(OC(C)=O)C(=O)OCCCC`, the outcome was inactive.
The same measure, in the same setting: the value for `O=C(OCCCCCCOC(=O)c1ccccc1)c1ccccc1` was “inactive”; that for `Clc1cc(Cl)c2c(c1)N=C1CCCCCN1C2` was “inactive”; that for `O=c1[nH]sc2ccccc12` was “inactive”.
In the case of `CC/C(=C(/CC)c1ccc(O)cc1)c1ccc(O)cc1`, the AC50 is 18.6 µM (active) and the call was inactive.
Regarding `COc1cccc([C@H](O)C2CCN(CCc3ccc(F)cc3)CC2)c1OC`, the outcome was inactive.
The same measure, in the same setting: the value for `COc1ccc2cc(S(=O)(=O)N[C@H](CC(=O)N[C@H](Cc3ccc(CN4[C@H](C)CCC[C@@H]4C)cc3)C(=O)N(C)C(C)C)c3ccc4c(c3)OCO4)ccc2c1` was “inactive”.
The same measure, in the same setting: the value for `Cc1cc(F)ccc1-c1cc(N2CC[C@@H](O)[C@H]2CO)ncc1N(C)C(=O)C(C)(C)c1cc(C(F)(F)F)cc(C(F)(F)F)c1` was “inactive”.
For the compound `CCCCOC(=O)c1ccc(O)cc1`, the AC50 is 100 µM (active) and the outcome was inactive.
Consider `CN(C[C@@H](CC[N+]12CCC(C3CCCCC3)(CC1)CC2)c1ccc(Cl)c(Cl)c1)C(=O)c1cc(C(F)(F)F)cc(C(F)(F)F)c1`, for which the call was inactive.
The same measure, in the same setting: the same measure for `O=CCCCC=O`: “inactive”; for `Cc1ncc(CO)c(CO)c1O`: “inactive”.
On the same count and under the same terms, the same measure for `CC(C)(O)c1ccc(CNC(=O)c2cccnc2Oc2ccc3nonc3c2)cc1`: “inactive”; for `CC[C@H](NC(=O)c1cc(F)ccc1NS(=O)(=O)c1cccc2cccnc12)c1ccccc1`: “inactive”.
On to `CCCC(=O)OCCC(C)C`, for which the result was inactive.
Still for that read-out and setting: the value for `COCC(C)OCC(C)OCC(C)O` (stereo not given) was “inactive”.
`CN1C(=O)N(c2ccccc2Br)Cc2cnc(Nc3ccc4c(c3)OCC(CO)O4)nc21` (stereo not given): the AC50 is 2.93 µM (active).
Consider `O=C1CCC(C2CCCCC2)CC1`, for which the AC50 was 187 µM (active) and the result was inactive.
Turning to `CC1(C)NC(=O)N(c2ccc([N+](=O)[O-])c(C(F)(F)F)c2)C1=O`, the call was inactive.
On the same count and under the same terms, the value for `O=c1ccc2ccccc2o1` was “inactive”; that for `CCCCCCCC[Si](OCC)(OCC)OCC` was “inactive”; that for `Oc1ccc2ccccc2c1` was “inactive”.

For the origin of these results see PubChem BioAssay (EPA / NIEHS).
